Results taken from PubChem BioAssay (EPA / NIEHS).
Activity calls are given as the source filed them. The calls were made as follows: active = hit-call score of the fitted dose curve at least 0.9, where 1 is the maximum; inactive = score below 0.9.

Tests used:
[1] = read-out: Interferon-gamma inducible Protein 10 (IP10), CXCL10 (gene 3627); test: BSK_hDFCGF_IP10: BioMAP Diversity Plus: hDFCGF Assay for Interferon-gamma inducible Protein 10 (IP10) Biomarker Activity (AID 2283053); conditions: primary human foreskin fibroblasts; actives raise or lower the signal
In short: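 ELISA read-out of IP-10 (CXCL10) from primary human skin fibroblasts, 24 h after compound addition. Gain or loss of signal versus DMSO baseline, bidirectional curve fitting.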

[2] = read-out: Urokinase-type plasminogen activator receptor (uPAR), PLAUR (gene 5329); test: BSK_CASM3C_uPAR: BioMAP Diversity Plus: CASM3C Assay for Urokinase-type plasminogen activator receptor (uPAR) Biomarker Activity (AID 2283054); conditions: primary human coronary artery smooth muscle cells; actives raise or lower the signal;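 also: cell-surface uPAR protein level quantified by ELISA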
[3] = read-out: Vascular cell adhesion molecule 1 (VCAM1), VCAM1 (gene 7412); test: BSK_CASM3C_VCAM1: BioMAP Diversity Plus: CASM3C Assay for Vascular cell adhesion molecule 1 (VCAM1) Biomarker Activity (AID 2283055); conditions: primary human coronary artery smooth muscle cells; actives raise or lower the signal;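 also: VCAM-1 protein level quantified by ELISA on the cells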
[4] = read-out: Epidermal growth factor receptor (EGFR), EGFR (gene 1956); test: BSK_hDFCGF_EGFR: BioMAP Diversity Plus: hDFCGF Assay for Epidermal growth factor receptor (EGFR) Biomarker Activity (AID 2283057); conditions: primary human foreskin fibroblasts; actives raise or lower the signal
In short: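 ELISA readout of EGFR on human dermal fibroblasts (primary foreskin cells), 24 h post-dosing; bidirectional curve fit vs DMSO baseline, gain or loss of signal scored.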

[5] = read-out: Interleukin-8 (IL8), CXCL8 (gene 3576); test: BSK_hDFCGF_IL8: BioMAP Diversity Plus: hDFCGF Assay for Interleukin-8 (IL8) Biomarker Activity (AID 2283058); conditions: primary human foreskin fibroblasts; actives raise or lower the signal
In short: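 ELISA read-out of IL-8 from primary human foreskin fibroblast cultures taken 24 h after dosing; values are bidirectional fits relative to DMSO vehicle.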

[6] = BSK_hDFCGF_Proliferation: Cell Proliferation Assessment in the BioMAP Diversity Plus: hDFCGF Assay (AID 2283059); conditions: primary human foreskin fibroblasts;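 also: curves fitted for both rise and fall of signal versus DMSO baseline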
In short: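 Steps: dose primary human dermal fibroblasts (foreskin); […] fix in 10% TCA; stain with 0.1% SRB; read 560 nm; fit gain or loss of signal against DMSO.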

[7] = read-out: Macrophage colony-stimulating factor (MCSF), CSF1 (gene 1435); test: BSK_hDFCGF_MCSF: BioMAP Diversity Plus: hDFCGF Assay for Macrophage colony-stimulating factor (MCSF) Biomarker Activity (AID 2283060); conditions: primary human foreskin fibroblasts; actives raise or lower the signal
In short: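 ELISA read-out of M-CSF in human dermal foreskin fibroblast cultures, 24 h after chemical dosing; gain or loss of signal fitted bidirectionally relative to DMSO baseline.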

[8] = BSK_hDFCGF_SRB: Viability Assessment in the BioMAP Diversity Plus: hDFCGF Assay (AID 2283061); conditions: primary human foreskin fibroblasts;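 also: cells exposed to compound for 24 h before the read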
In short: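 Primary human foreskin fibroblasts; 24 h post-dose; fixed 10% TCA, stained 0.1% SRB, A560 read; total protein as overt cytotoxicity measure; curves fit bidirectionally vs DMSO control.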

[9] = read-out: Monokine induced gamma interferon (MIG), CXCL9 (gene 4283); test: BSK_hDFCGF_MIG: BioMAP Diversity Plus: hDFCGF Assay for Monokine induced gamma interferon (MIG) Biomarker Activity (AID 2283063); conditions: primary human foreskin fibroblasts; actives raise or lower the signal
In short: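 Fibroblasts (human foreskin, primary) dosed, 24 h, MIG by ELISA; fit bidirectional vs DMSO.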

[10] = read-out: Matrix Metallopeptidase 1 (MMP1), MMP1 (gene 4312); test: BSK_hDFCGF_MMP1: BioMAP Diversity Plus: hDFCGF Assay for Matrix Metallopeptidase 1 (MMP1) Biomarker Activity (AID 2283064); conditions: primary human foreskin fibroblasts; actives raise or lower the signal
In short: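 MMP1 levels quantified by ELISA 24 h after dosing human dermal fibroblast cultures, with parallel SRB total-protein staining for overt cytotoxicity. Data fitted in both directions against DMSO baseline.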

[11] = read-out: Vascular cell adhesion molecule 1 (VCAM1), VCAM1 (gene 7412); test: BSK_hDFCGF_VCAM1: BioMAP Diversity Plus: hDFCGF Assay for Vascular cell adhesion molecule 1 (VCAM1) Biomarker Activity (AID 2283065); conditions: primary human foreskin fibroblasts; actives raise or lower the signal
In short: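 ELISA read-out of VCAM-1 on human skin fibroblasts, 24 h post-dose; gain or loss of signal fitted bidirectionally against DMSO baseline.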

[12] = read-out: Plasminogen activator inhibitor-1 (PAI1), SERPINE1 (gene 5054); test: BSK_hDFCGF_PAI1: BioMAP Diversity Plus: hDFCGF Assay for Plasminogen activator inhibitor-1 (PAI1) Biomarker Activity (AID 2283066); conditions: primary human foreskin fibroblasts; actives raise or lower the signal
In short: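 ELISA readout of PAI-1 from primary human skin fibroblast cultures, 24 h after compound addition. Gain or loss of signal was fitted bidirectionally against DMSO baseline.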

[13] = read-out: Intercellular Adhesion Molecule 1 (ICAM1), ICAM1 (gene 3383); test: BSK_KF3CT_ICAM1: BioMAP Diversity Plus: KF3CT Assay for Intercellular Adhesion Molecule 1 (ICAM1) Biomarker Activity (AID 2283067); conditions: primary human keratinocytes with fibroblasts; actives raise or lower the signal
In short: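 ELISA readout of ICAM-1; KF3CT human skin co-culture (keratinocytes + foreskin fibroblasts), 24 h post-dose; gain/loss fit vs DMSO baseline.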

[14] = read-out: Interferon-gamma inducible Protein 10 (IP10), CXCL10 (gene 3627); test: BSK_KF3CT_IP10: BioMAP Diversity Plus: KF3CT Assay for Interferon-gamma inducible Protein 10 (IP10) Biomarker Activity (AID 2283068); conditions: primary human keratinocytes with fibroblasts; actives raise or lower the signal
In short: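 KF3CT co-culture (keratinocytes + foreskin fibroblasts), 24 h compound, IP-10 by ELISA; bidirectional fit vs DMSO baseline.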

[15] = BSK_KF3CT_SRB: Viability Assessment in the BioMAP Diversity Plus: KF3CT Assay (AID 2283069); conditions: primary human keratinocytes with fibroblasts;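 also: total protein by sulforhodamine B staining as a cytotoxicity measure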
In short: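 Cytotoxicity was gauged by SRB staining (0.1% SRB, 10% TCA fixation, 560 nm) of parallel cultures at 24 h. The cells were primary human skin keratinocytes co-cultured with fibroblasts, and activity was fitted in both directions against DMSO.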

[16] = read-out: Interleukin-1 alpha (IL1a), IL1A (gene 3552); test: BSK_KF3CT_IL1a: BioMAP Diversity Plus: KF3CT Assay for Interleukin-1 alpha (IL1a) Biomarker Activity (AID 2283070); conditions: primary human keratinocytes with fibroblasts; actives raise or lower the signal
In short: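 IL-1a was detected by ELISA 24 h after chemical treatment of a co-culture of human skin keratinocytes and foreskin fibroblasts. Gain or loss of signal was fitted against the DMSO baseline.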

[17] = read-out: Transforming growth factor beta 1 (TGFb1), TGFB1 (gene 7040); test: BSK_KF3CT_TGFb1: BioMAP Diversity Plus: KF3CT Assay for Transforming growth factor beta 1 (TGFb1) Biomarker Activity (AID 2283072); conditions: primary human keratinocytes with fibroblasts; actives raise or lower the signal
In short: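 Read-out: ELISA for TGF-b1 in keratinocyte/foreskin fibroblast human skin co-culture, 24 h after dosing; bidirectional curve fit vs DMSO baseline; gain or loss of signal scored.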

[18] = read-out: TIMP metallopeptidase inhibitor 2 (TIMP2), TIMP2 (gene 7077); test: BSK_KF3CT_TIMP2: BioMAP Diversity Plus: KF3CT Assay for TIMP metallopeptidase inhibitor 2 (TIMP2) Biomarker Activity (AID 2283071); conditions: primary human keratinocytes with fibroblasts; actives raise or lower the signal
In short: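 ELISA readout of TIMP-2 in keratinocyte plus foreskin fibroblast co-cultures (human skin primary cells), 24 h post-dose. Gain or loss of signal fitted relative to DMSO.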

[19] = read-out: TIMP metallopeptidase inhibitor 1 (TIMP1), TIMP1 (gene 7076); test: BSK_hDFCGF_TIMP1: BioMAP Diversity Plus: hDFCGF Assay for TIMP metallopeptidase inhibitor 1 (TIMP1) Biomarker Activity (AID 2283062); conditions: primary human foreskin fibroblasts; actives raise or lower the signal
In short: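 ELISA readout of TIMP-1 from human dermal foreskin fibroblast cultures 24 h post-dosing. Curves were fitted in both directions against DMSO baseline, with SRB total-protein staining in parallel cultures as a cytotoxicity check.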

Measured: outcome

Cc1nc(-c2ccccn2)ncc1C(=O)Nn1cc(C)c2cc(F)ccc21
not listed: [18] | [19]
inactive: all other assays above

CCCCCCCC/C=C\CCCCCCCC(=O)OC[C@@H](O)[C@H]1OC[C@H](O)[C@H]1O
not listed: [19]
inactive: all other assays above

NC(N)=O
not listed: [7] | [10] | [18]
inactive: all other assays above

CCOC(N)=O
not listed: [19]
inactive: all other assays above

O=C(Cl)C(F)(F)C(F)(F)C(F)(F)C(=O)Cl
not listed: [17] | [18] | [19]
inactive: all other assays above

CC(C)CCCCCCOC(=O)C1CCCCC1C(=O)OCCCCCCC(C)C (configuration not stated)
not listed: [10] | [19]
inactive: all other assays above
